# In PubChem BioAssay AID434962 (The Scripps Research Institute Molecular Screening Center, 2010):
# Hit rate of the full screen: of about 320,000 compounds, about 1,300 (0.41%) were called active. What follows is part of a selection rich in actives, with near analogues and random picks from the rest. Unmarked numbers belong to inactive results.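 Rule for the calls: active = percent inhibition above the average of all tested compounds plus 3 SD, set per screening campaign (cut at about 16% in these data); inactive = the rest.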
# Biological target: Insulin-degrading enzyme (Homo sapiens) (UniProt P14735)
# Sequence (P14735 whole entry, looked up): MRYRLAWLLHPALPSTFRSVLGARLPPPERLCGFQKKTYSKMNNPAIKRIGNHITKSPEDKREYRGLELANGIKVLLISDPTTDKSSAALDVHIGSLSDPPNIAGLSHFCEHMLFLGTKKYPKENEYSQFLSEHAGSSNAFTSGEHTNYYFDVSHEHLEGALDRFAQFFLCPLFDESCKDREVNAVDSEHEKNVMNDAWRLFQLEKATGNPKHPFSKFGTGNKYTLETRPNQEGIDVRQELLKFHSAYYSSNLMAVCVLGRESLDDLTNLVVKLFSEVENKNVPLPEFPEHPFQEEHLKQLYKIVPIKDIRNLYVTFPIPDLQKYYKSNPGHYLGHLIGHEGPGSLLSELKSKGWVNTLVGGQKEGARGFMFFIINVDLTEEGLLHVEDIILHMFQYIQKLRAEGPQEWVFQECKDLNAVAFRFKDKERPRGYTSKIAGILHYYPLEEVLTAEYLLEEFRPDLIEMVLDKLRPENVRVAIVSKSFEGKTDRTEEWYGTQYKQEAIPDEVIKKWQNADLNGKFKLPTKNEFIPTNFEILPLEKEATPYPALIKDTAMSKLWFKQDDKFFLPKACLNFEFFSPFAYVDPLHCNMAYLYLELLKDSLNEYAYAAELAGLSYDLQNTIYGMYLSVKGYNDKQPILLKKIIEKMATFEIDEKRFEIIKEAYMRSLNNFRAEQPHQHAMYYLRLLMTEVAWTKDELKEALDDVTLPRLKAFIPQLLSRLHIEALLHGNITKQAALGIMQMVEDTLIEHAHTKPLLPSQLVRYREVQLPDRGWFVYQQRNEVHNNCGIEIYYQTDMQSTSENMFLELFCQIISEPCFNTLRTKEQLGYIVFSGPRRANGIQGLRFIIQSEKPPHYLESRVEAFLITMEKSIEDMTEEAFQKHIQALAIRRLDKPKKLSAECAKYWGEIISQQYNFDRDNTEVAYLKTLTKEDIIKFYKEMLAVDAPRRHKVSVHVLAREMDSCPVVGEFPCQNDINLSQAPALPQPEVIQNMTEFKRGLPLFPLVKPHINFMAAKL
# Assay: human IDE inhibitors in live cells, primary screen, fluorescence polarization, HEK cells, FAbetaB substrate (AID 434962);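 note: IDE supplied by intact live HEK cells; FP after avidin binding of uncleaved biotin substrate so inhibition keeps polarization high; 0% = DMSO wells and 100% = 60 µM reference IDE inhibitor Ii1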
# Settings: FAbetaB cleavage, at 5.59 µM, hits give high values
row,SMILES,inhibition
1,O=C(OCC(=O)N1CCCCC1)c1ccc(OC(F)(F)F)cc1,7.21%
2,CN(C)/C=C/C(=O)c1cnc2sccn2c1=O,-1.17%
3,Cc1ccc(CC(=O)Nc2ccc(S(=O)(=O)N3CCOCC3)cc2)cc1C,3.81%
4,CC(C)(C)OC(=O)N[C@H](C(=O)OC(C)(C)C)c1ccc(Br)cc1,2.45%
5,CC1C=CCC2C(=O)N(c3cccc(C(=O)N4CCCCCC4)c3)C(=O)C12 (centres undefined),-1.29%
6,O=C(O)c1ccccc1C(=O)NC1=NN(c2ccccc2)CC1,-0.6%
7,COc1ccccc1N(C)S(=O)(=O)c1ccc(C(=O)NC2CCCCCC2)cc1,-1.04%
8,CCc1ccc(N(CC(=O)NCc2cccnc2)S(=O)(=O)c2ccccc2)cc1,8.22%
9,O=C(Nc1ccc(Sc2ccc(Br)cc2)cc1)c1ccco1,17.8% (active)
10,CN(C)/C=C1/Nc2ccccc2C1=O,1.5%
11,CC1CCCCN1S(=O)(=O)CCNC(=O)c1ccccc1 (centres undefined),1.88%
12,Nc1c(C(=O)c2cccs2)sc2nsc(SCCN3CCCCC3)c12,23% (active)
13,N#C/C(=C\c1ccc(N2CCOCC2)o1)C(=O)N1CCOCC1,20.9% (active)
14,O=C(NC1CCCC1)C(=O)c1c[nH]c2ccccc12,3.35%
15,CCCC(=O)Nc1c(O)c2ccccc2[nH]c1=O,20.6% (active)
16,CCOc1cc2c(Cl)ncnc2c(OCC)c1OCC,17.1% (active)
17,O=C(NCCC1CCCCN1S(=O)(=O)c1ccccc1)C(=O)NCC1CCCO1 (centres undefined),3.94%
18,COc1ccc(-c2onc3ccc(C(C)=O)cc23)cc1,-1.49%
19,Cc1cc(Cl)ccc1OCCCC(=O)Nc1cccc(-n2cnnn2)c1,6.2%
20,O=C(NNC(=O)c1ccc(-c2ccccc2)cc1)Nc1ccccc1,2.17%
21,CCC(=C/c1sc2ccc3ccccc3c2[n+]1C)/C=C1\Sc2ccc3ccccc3c2N1C,50.5% (active)
22,Cc1ccc(S(=O)(=O)N2CCN(CC(=O)N/N=C/c3ccc(Br)s3)CC2)cc1,2.15%
23,CC(C(=O)c1ccc(-c2ccccc2)cc1)[n+]1cccc(Br)c1 (centres undefined),23.5% (active)

row,SMILES,inhibition
1,Cc1cc([N+](=O)[O-])c(N2CCC[C@@H]2C(=O)O)c([N+](=O)[O-])c1,3.34%
2,Cc1noc(C)c1S(=O)(=O)N(C)Cc1ccccc1,1.11%
3,CC(OC(=O)c1ccc2noc(-c3ccccc3)c2c1)C(N)=O (centres undefined),8.12%
4,Clc1ccccc1-c1cc(COc2ccc3ccccc3c2)no1,3.18%
5,CS(=O)(=O)N(Cc1ccc(Cl)cc1)c1ccc(C(=O)NCCSCc2ccco2)cc1,2.58%
6,CCCCc1ccc(NC(=O)NCc2cccnc2)cc1,4.26%
7,N#CC1=C(N)Oc2c(ccc3cccnc23)C1c1ccncc1 (centres undefined),0.4%
8,CCOC(=O)CC1C(=O)NCCN1c1nc2c(C)cccn2c(=O)c1/C=C1\SC(=S)N(C(C)CC)C1=O (centres undefined),114% (active)
9,O=C(Nc1ccnn1C1CCN(C/C=C/c2ccc(F)cc2)CC1)C1CCCC1,-2.53%
10,Cc1c(CN2CC[C@@H](N3CCN(c4ccccn4)CC3)[C@H](O)C2)[nH]c2ccc(F)cc12,-1.68%
11,COc1ccc2nc3n(c(=O)c2c1)-c1ccc(Cl)cc1C(=O)NC3Cc1ccccc1 (centres undefined),4.46%
12,CN1CCC(=NNC(=O)c2ccc(N(Cc3ccc(Cl)cc3)S(C)(=O)=O)cc2)CC1,8.43%
13,O=C(N/N=C/c1ccc(OC(=O)c2ccccc2Cl)cc1)c1ccc(O)cc1,17.1% (active)
14,CN(C)c1ccc(/C=C2\NC(=S)N(Cc3ccccc3)C2=O)cc1,99.8% (active)
15,CC(=O)c1cc(NC(=O)c2ccccc2)c(=O)oc1/C=C/N(C)C,16.3% (active)
16,Cc1ccc(C)c(NC(=O)c2cc(-c3cc(C)cc(C)c3O)n[nH]2)c1,-3.27%
17,Cn1cccc1C(=O)NNC(=O)COc1ccc(Br)cc1,2.25%
18,O=C(CCc1nnc(Cc2ccc3c(c2)OCO3)o1)NCCc1ccccc1Cl,0.48%
19,CC1=CC(C)(C)Nc2ccc(OC(=O)C(Cc3ccccc3)N3C(=O)C4CCCCC4C3=O)cc21 (centres undefined),-5.52%
20,O=C(COC(=O)CCOc1ccccc1)Nc1cc(S(=O)(=O)N2CCCCC2)ccc1Cl,5.23%
21,COc1ccc(/C=C(\C#N)c2c[nH]c3ccccc23)cc1,-0.68%
22,COc1cc(NS(=O)(=O)c2ccc(NC(=S)NC(=O)c3ccc(Br)cc3)cc2)ncn1,-2.01%
23,Cc1cc2c(=O)n(C)c(SCC(=O)c3cc4ccccc4o3)nc2s1,1.59%

row,SMILES,inhibition
1,Cc1cccc(C)c1NC(=O)COC(=O)c1ccccc1O,3.87%
2,Brc1ccc(C2=CC(c3ccco3)n3ncnc3N2)cc1 (centres undefined),5.82%
3,CCOC(=O)N1CCN(C(=O)CSc2nc(=O)n3cccc(C)c3n2)CC1,-1%
4,CCN1CCN(C(=O)C2CCCN(S(=O)(=O)c3ccc(OC)c(OC)c3)C2)CC1 (centres undefined),-5.73%
5,O=C(c1cccs1)n1nc(NCc2ccccc2)nc1NCc1ccccc1,-0.3%
6,CN(C(=O)c1cccc(NC(=O)Cc2cccc([N+](=O)[O-])c2)c1)C1CCCCC1,-2.48%
7,CC(=O)c1ccc(S(=O)(=O)Nc2ccc(-c3ccc4nncn4n3)cc2)cc1,2.89%
8,CNC(=O)c1ccsc1NC(=O)c1ccc(S(=O)(=O)N2CCOCC2)cc1,6.05%
9,CCOC(=O)CNc1nc(Cl)nc(Nc2ccc(OC)cc2OC)n1,-1.6%
10,CS(=O)(=O)N(Cc1ccccc1)c1ccc(C(=O)NN=C2CCCCCC2)cc1,18.7% (active)
11,CC(=O)Oc1cc2c(C(=O)NCCN3CCOCC3)c(C)oc2c2ccccc12,-2.28%
12,Fc1ccc2[nH]c3c(N4CCSCC4)ncnc3c2c1,17.6% (active)
13,CC(=O)Oc1cccc(C(=O)Nc2ccccc2NC(=O)c2cccc(OC(C)=O)c2)c1,-2.81%
14,CC(C)C(=O)Nc1c(O)c2ccccc2[nH]c1=O,-1.36%
15,C=CCn1c(SCCOc2ccc(OC)cc2)nnc1C(NC(=O)c1ccc(OC)cc1)C(C)C (centres undefined),0.39%
16,COC(=O)c1sccc1-n1cccc1C(=O)C(=O)N1CCCCC1,-0.4%
17,CC1(C)Cc2cccc(OCC(=O)NCc3ccccc3)c2O1,0.56%
18,CCOC(=O)CNC(=O)/C(=C\c1ccc(F)cc1)NC(=O)c1ccccc1,-3%
19,C=CCN1C(=O)C2(OCCCO2)c2cccc(Cl)c21,1.02%
20,Cc1[nH]c2ccccc2c1/C=C(/C#N)C(=O)NC(C)C,-1.7%
21,FC(F)(F)Oc1ccc(-c2cn3cccnc3n2)cc1,6.48%
22,COc1ccc(-c2[nH]ncc2/C=N/NC(=O)c2cc(Br)ccc2O)c(OC)c1,1.62%
23,Cn1cncc1C#Cc1c(-c2ccsc2)sc2ccccc12,2.04%

row,SMILES,inhibition
1,COCCN(Cc1nc(-c2ccc(C(F)(F)F)cc2)no1)C(C)C,1.82%
2,O=C(Nc1ccccc1)N1CCN(C2c3ccccc3-c3ccccc32)CC1,0.11%
3,CCOc1ccc(N(CC(=O)NCCOc2ccccc2OC)S(=O)(=O)c2ccccc2)cc1,4.02%
4,COc1ccc(NS(=O)(=O)c2cc3c(cc2C)N(C(C)=O)CCO3)cc1,2.34%
5,CCOC(=O)C(CC)/C(C)=N\NC(=O)c1cccc(C)c1 (centres undefined),-1%
6,CCOC(=O)c1nn(-c2cccc(C)c2)cc1C(=O)c1ccccc1,-1.22%
7,COc1ccc(CCNC(=O)CC2SC(=Nc3cc(C)cc(C)c3)NC2=O)cc1OC (centres undefined),2.28%
8,COc1cc(C(=O)Nc2cc(C(F)(F)F)ccc2-n2cncn2)cc(OC)c1OC,-10.1%
9,CCN(CC(=O)Nc1c(F)cccc1F)C(=O)C1CCC1,-0.82%
10,Cc1ccccc1CSc1nnc(-c2ccccc2)c(=O)[nH]1,0.38%
11,CCOC(=O)/C(C#N)=C/c1ccc(N2CCN(Cc3ccccc3)CC2)cc1,3.39%
12,CNC(=O)/C(C#N)=C/c1c(F)cccc1Cl,-1.39%
13,O=C(C1=C[C@H](c2ccc(C(F)(F)F)cc2)C[C@H](OCc2ccc(CO)cc2)O1)N1CCN(Cc2ccccc2)CC1,-1%
14,Cc1ccc2nc(/C(C#N)=C\c3ccc(OC(=O)c4cccs4)cc3)[nH]c2c1,6.77%
15,CCOc1ccccc1Nc1ccc2nonc2c1[N+](=O)[O-],-3.97%
16,Cc1cc(C(C)(C)C)oc1C(=O)N(CC(=O)NC1CCCC1)Cc1ccc(Cl)cc1,6.17%
17,CC(=O)[C@@]12O[C@@H]1C[C@H]1[C@@H]3CC[C@H]4C[C@@H](O)CC[C@]4(C)[C@H]3CC[C@@]12C,0.23%
18,C=CCC1=C/C(=C\c2c(N)n3nc(CC(=O)N4CCOCC4)sc3nc2=O)C=C(OC)C1=O,68.9% (active)
19,Cc1ccnc(-n2sc3ccccc3c2=O)n1,57.8% (active)
20,O=C(Oc1c(-c2ccco2)oc2ccccc2c1=O)c1cccnc1,68.4% (active)
